Inconclusive results are not listed. The source made the active and inactive calls. Unless noted, the rule behind the calls is not given here.
Legend:
[1] = qHTS Assay for Identifying Gametocytocidal Compounds (AID 743244; active = well fitted curve in the direction sought with a large enough effect; an effect the other way counts as inactive or inconclusive; note: potency is the fitted concentration of half-maximal effect;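 for max response: % is set by controls: 0 for no effect and ±100 for the full control effect; actives lower the fluorescent signal which means gametocytes are killed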); conditions: P. falciparum 3D7 stage III-V gametocytes, alamarBlue, 72 h; max response: stronger effect = lower value
Procedure, shortened: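 Fluorescence at Ex 525/Em 598 nm, recorded 24 h after alamarBlue addition, reports residual metabolic activity of 3D7 gametocytes (stages III–V) following 72 h compound exposure at 37 °C, 5% CO2.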

[2] = Immunotoxin (HA22) sensitization/mitigation study. Vehicle arm (PBS) (AID 1159510); note: potency is the fitted concentration of half-maximal effect
[3] = Immunotoxin (SS1P) sensitization/mitigation study. Vehicle arm (DMEM) (AID 1159513); note: potency is the fitted concentration of half-maximal effect
[4] = qHTS profiling for inhibitors of Plasmodium falciparum (3D7) proliferation (AID 743322);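 note: infected erythrocytes exposed to compound for 72 h before lysis; 100% = DMSO vehicle wells and 0% = 0.29 µM artemisinin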; conditions: P. falciparum 3D7 proliferation; at 28.7 µM (top of the series) unless noted
Procedure, shortened: (§1)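 Erythrocytes infected with P. falciparum (0.3% parasitemia, 2.5% hematocrit) incubated with compounds 72 h at 37 C, 5% CO2. Lysis with saponin/Triton buffer containing SYBR Green I, overnight at room temperature in the dark; DNA fluorescence (485/535 nm) normalised to 0.29 uM artemisinin and DMSO.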

[5] = qHTS profiling for inhibitors of Plasmodium falciparum (DD2) proliferation (AID 743323); conditions: lower = more inhibition; at 28.7 µM (top of the series) unless noted
Procedure, shortened: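 Parasite proliferation measured via DNA-dye fluorescence, as uninfected erythrocytes lack DNA. Cultures at 0.3% parasitemia and 2.5% hematocrit incubated 72 h with compound; signal scaled between vehicle and 0.29 uM artemisinin wells.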

[6] = qHTS profiling for inhibitors of Plasmodium falciparum (HB3) proliferation (AID 743324; active = well fitted curve in the direction sought with a large enough effect; an effect the other way counts as inactive or inconclusive;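 note: 100% = DMSO vehicle wells and 0% = artemisinin-treated control wells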); conditions: Plasmodium falciparum HB3 blood-stage proliferation; at 28.7 µM (top of the series) unless noted
Procedure, shortened: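 P. falciparum HB3 grown in erythrocytes (0.3% parasitemia, 2.5% hematocrit final) with compound for 72 h at 37 C, 5% CO2. Parasite DNA detected by SYBR Green after saponin/triton lysis overnight; normalized to 0.29 uM artemisinin and DMSO.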

[7] = qHTS profiling of the MIPE4 collection as inhibitors of Plasmodium falciparum (DD2) proliferation (AID 743345); conditions: P. falciparum Dd2 in erythrocytes, SYBR Green DNA, 72 h; at 28.5 µM (top of the series) unless noted
Procedure, shortened: as §1

[8] = qHTS profiling of the MIPE4 collection as inhibitors of Plasmodium falciparum (DD2) proliferation (Rep 2) (AID 743346); conditions: P. falciparum Dd2 in erythrocytes, SYBR Green DNA, 72 h; at 28.5 µM (top of the series)
Procedure, shortened: as §1

[9] = qHTS profiling of the MIPE4 collection as inhibitors of Plasmodium falciparum (HB3) proliferation (AID 743347);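 note: plate controls were DMSO vehicle wells for no effect and artemisinin wells for full effect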; conditions: P. falciparum HB3 in erythrocytes, SYBR Green DNA, 72 h; at 28.5 µM (top of the series)
Procedure, shortened: as §1

[10] = qHTS profiling of the MIPE4 collection as inhibitors of Plasmodium falciparum (3D7) proliferation (AID 743344);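 note: scaled between DMSO vehicle wells and 0.29 µM artemisinin as full inhibition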; conditions: P. falciparum 3D7 in erythrocytes, SYBR Green DNA fluorescence, 72 h; at 28.5 µM (top of the series)
Procedure, shortened: as §1

[11] = target: Hexokinase-4 (Homo sapiens) + Glucokinase regulatory protein (Homo sapiens) (UniProt P35557+Q14397); experiment: qHTS assay for inhibitors of recombinant human GCK-GKRP interaction: HTRF assay (AID 743207; active = well fitted curve in the direction sought with a large enough effect; an effect the other way counts as inactive or inconclusive;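 note: 0% = DMSO with GCK present and -100% = DMSO wells lacking GCK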)
Procedure, shortened: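 HTRF read-out (ex 320 nm; 615/665 nm emission) after 60 min RT equilibration of 5 nM GST-GCK, 5 nM FLAG-GKRP, 2 uM S6P, compound and anti-FLAG/anti-GST detection antibodies; signal normalized between DMSO wells with and without GCK.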

Chain of Hexokinase-4 (Homo sapiens) + Glucokinase regulatory protein (Homo sapiens) (P35557 whole entry, looked up): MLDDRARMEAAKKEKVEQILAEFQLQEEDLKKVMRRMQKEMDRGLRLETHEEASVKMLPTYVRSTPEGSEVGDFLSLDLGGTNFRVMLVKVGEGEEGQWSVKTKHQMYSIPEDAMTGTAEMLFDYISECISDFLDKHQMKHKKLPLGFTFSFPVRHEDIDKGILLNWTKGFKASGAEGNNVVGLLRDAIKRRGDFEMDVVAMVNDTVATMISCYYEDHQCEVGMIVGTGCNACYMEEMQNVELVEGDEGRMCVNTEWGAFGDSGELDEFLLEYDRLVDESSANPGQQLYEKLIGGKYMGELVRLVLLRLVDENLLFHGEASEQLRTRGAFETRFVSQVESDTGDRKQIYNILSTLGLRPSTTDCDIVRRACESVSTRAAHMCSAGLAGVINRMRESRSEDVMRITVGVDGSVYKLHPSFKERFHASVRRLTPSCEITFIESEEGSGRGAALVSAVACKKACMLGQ
Chain of Hexokinase-4 (Homo sapiens) + Glucokinase regulatory protein (Homo sapiens) (Q14397 whole entry, looked up): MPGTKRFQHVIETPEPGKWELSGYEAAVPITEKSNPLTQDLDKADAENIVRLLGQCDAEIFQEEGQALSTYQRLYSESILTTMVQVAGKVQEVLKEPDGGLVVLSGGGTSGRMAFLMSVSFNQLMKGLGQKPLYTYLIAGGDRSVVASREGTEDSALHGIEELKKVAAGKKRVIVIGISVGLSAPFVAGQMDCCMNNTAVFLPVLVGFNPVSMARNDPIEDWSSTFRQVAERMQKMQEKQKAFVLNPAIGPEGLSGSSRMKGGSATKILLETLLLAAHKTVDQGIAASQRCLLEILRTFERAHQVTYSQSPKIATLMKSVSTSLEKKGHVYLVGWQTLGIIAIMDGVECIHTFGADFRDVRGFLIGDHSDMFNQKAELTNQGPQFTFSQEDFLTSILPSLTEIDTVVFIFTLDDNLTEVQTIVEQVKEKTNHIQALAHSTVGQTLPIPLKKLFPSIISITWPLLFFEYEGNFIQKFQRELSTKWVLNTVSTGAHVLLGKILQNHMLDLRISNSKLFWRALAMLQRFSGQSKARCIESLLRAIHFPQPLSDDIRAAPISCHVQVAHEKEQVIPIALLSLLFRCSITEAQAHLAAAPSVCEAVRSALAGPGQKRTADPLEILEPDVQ

## O=C(Nc1cc(C(F)(F)F)cc(C(F)(F)F)c1)c1cc(Cl)ccc1O
[1]
  Potency: 7.43 µM (active)
[2]
  Potency: 0.166 µM (active)
[3]
  Potency: 0.0662 µM (active)

## CN(NC(=O)CC(=O)NN(C)C(=S)c1ccccc1)C(=S)c1ccccc1
[3]
  Potency: inactive

## CCOc1ccc(Cc2cc([C@@H]3O[C@H](CO)[C@@H](O)[C@H](O)[C@@H]3O)ccc2Cl)cc1
[3]
  Potency: inactive

## COCCn1c2c([n+](Cc3cnccn3)c1C)C(=O)c1ccccc1C2=O
[1]
  Potency: 0.372 µM (active)
[3]
  Potency: 0.0037 µM (active)

## CC(C)(C)C(=O)Oc1ccc2c(c1)nc(NC(=O)c1cccc([N+](=O)[O-])c1)n2CCCO
[3]
  Potency: inactive

## Cc1cnc(Nc2ccc(OCCN3CCCC3)cc2)nc1Nc1cccc(S(=O)(=O)NC(C)(C)C)c1
[3]
  Potency: inactive

## CC(C)(C)c1[nH]cnc1C=c1[nH]c(=O)c(=Cc2ccccc2)[nH]c1=O
[4]
  remaining parasite growth % (stronger effect = lower value): 58.1%
[5]
  activity, percent of control: 49.6%
[6]
  remaining proliferation (% of control), lower = more inhibition: 37.2%
[7]
  parasite growth remaining, % of DMSO control (lower = more inhibition): 41.8% [at 57.5 µM]
[2]
  Potency: 0.0074 µM (active)
[3]
  Potency: 0.0118 µM (active)

## Nc1nc(-c2nn(Cc3ccccc3F)c3ncccc23)nc(N)c1N1CCOCC1
[4]
  remaining parasite growth % (stronger effect = lower value): 100%
[5]
  activity, percent of control: 94.1%
[6]
  remaining proliferation (% of control), lower = more inhibition: 67.6%
[7]
  parasite growth remaining, % of DMSO control (lower = more inhibition): 91.1%
[8]
  parasite growth, % of control (lower = inhibition): 60.8%
[9]
  growth, % of control: 51.5%
[2]
  Potency: inactive
[3]
  Potency: inactive

## NC(=O)c1ccc(I)c([N+](=O)[O-])c1
[3]
  Potency: inactive

## CC(=O)NCCC(=O)N[C@@H](CCC(N)=O)C(=O)N[C@@H](CO)C(=O)N[C@@H](CCC(N)=O)C(=O)N[C@@H](CCC(N)=O)C(=O)N[C@H](C(=O)N[C@@H](Cc1ccccc1)C(=O)N[C@]1(C)CCCCCCC=CCCC[C@@](C)(C(=O)N[C@@H](CCC(N)=O)C(=O)N[C@@H](CC(N)=O)C(N)=O)NC(=O)[C@H](CC(C)C)NC(=O)[C@H](CC(C)C)NC(=O)[C@@H](CCCNC(=N)N)NC(=O)[C@H](Cc2c[nH]c3ccccc23)NC(=O)[C@H](CC(C)C)NC(=O)[C@H](CC(N)=O)NC1=O)[C@H](C)O
[3]
  Potency: inactive

## Cc1nc2cnc3ccc(C#Cc4cccnc4)cc3c2n1-c1ccc(C(C)(C)C#N)cc1
[1]
  Potency: 5.9 µM (active)
[2]
  Potency: 1.87 µM (active)
[3]
  Potency: 0.132 µM (active)

## CN[C@@H](C)C(=O)N[C@H]1CCCC[C@H]2CC[C@@H](C(=O)N[C@@H](c3ccccc3)c3cn(CCCCc4ccc(CCCCn5cc([C@@H](NC(=O)[C@@H]6CC[C@@H]7CCCC[C@H](NC(=O)[C@H](C)NC)C(=O)N76)c6ccccc6)nn5)cc4)nn3)N2C1=O
[1]
  Potency: 2.64 µM (active)
[2]
  Potency: inactive

## COc1ccc2c(c1)CC[C@H]1[C@@H]2CC[C@]2(C)[C@@H](NCCCCCCN3C(=O)C=CC3=O)CC[C@H]12
[1]
  Potency: 9.35 µM (active)
[4]
  remaining parasite growth % (stronger effect = lower value): 86.3%
[5]
  activity, percent of control: 73.1%
[6]
  remaining proliferation (% of control), lower = more inhibition: 50.7%
[10]
  parasite growth, % of DMSO control: 62.7%
[8]
  parasite growth, % of control (lower = inhibition): 37.3%
[2]
  Potency: 20.9 µM (active)
[3]
  Potency: 20.9 µM (active)

## NC(=O)c1ccc(N(C(N)=O)c2c(F)cccc2F)nc1-c1ccc(F)cc1F
[3]
  Potency: inactive

## Cn1cncc1[C@@](N)(c1ccc(Cl)cc1)c1ccc2c(c1)c(-c1cccc(Cl)c1)cc(=O)n2C
[7]
  parasite growth remaining, % of DMSO control (lower = more inhibition): 33.3%
[2]
  Potency: 11.8 µM (active)
[3]
  Potency: 20.9 µM (active)

## Cc1nc(-c2ccc(-c3ccc(C(=O)N4CCc5cc6c(cc54)C4(CCN(C)CC4)CO6)cc3)c(C)c2)no1
[1]
  max response: -4.85% (inactive)
[4]
  remaining parasite growth % (stronger effect = lower value): 36.2%
[5]
  activity, percent of control: 63.3%
[6]
  remaining proliferation (% of control), lower = more inhibition: 17.2%
[10]
  parasite growth, % of DMSO control: 76%
[7]
  parasite growth remaining, % of DMSO control (lower = more inhibition): 101%
[8]
  parasite growth, % of control (lower = inhibition): 77.5%
[2]
  Potency: 23.5 µM (active)
[3]
  Potency: 26.4 µM (active)

## CC[C@H](CO)Nc1nc(NCc2ccccc2)c2ncn(C(C)C)c2n1
[4]
  remaining parasite growth % (stronger effect = lower value): 61.3%
[5]
  activity, percent of control: 50.4%
[7]
  parasite growth remaining, % of DMSO control (lower = more inhibition): 67.6%
[8]
  parasite growth, % of control (lower = inhibition): 48%
[2]
  Potency: 20.9 µM (active)
[3]
  Potency: 23.5 µM (active)

## CCCCN1CCC(CNC(=O)c2c3n(c4ccccc24)CCCO3)CC1
[4]
  remaining parasite growth % (stronger effect = lower value): 91.7%
[5]
  activity, percent of control: 54.7%
[6]
  remaining proliferation (% of control), lower = more inhibition: 74.4%
[7]
  parasite growth remaining, % of DMSO control (lower = more inhibition): 56.2%
[8]
  parasite growth, % of control (lower = inhibition): 38.7%
[9]
  growth, % of control: 32.4%
[2]
  Potency: inactive
[3]
  Potency: inactive

## Cc1cccc(-c2[nH]ncc2-c2ccc3ncccc3n2)n1
[3]
  Potency: inactive

## CC1CC(C)C(=O)C(C(O)CC2CC(=O)NC(=O)C2)C1 (configuration not stated)
[1]
  Potency: 1.52 µM (active)
[4]
  remaining parasite growth % (stronger effect = lower value): 0.131% [at 57.5 µM]
[5]
  activity, percent of control: 0.244% [at 57.5 µM]
[6]
  remaining proliferation (% of control), lower = more inhibition: -0.376% [at 57.5 µM]
[2]
  Potency: 0.054 µM (active)
[3]
  Potency: 0.191 µM (active)

## CC(C)(Sc1ccc(CCN(CCCCC2CCCCC2)C(=O)NC2CCCCC2)cc1)C(=O)O
[3]
  Potency: inactive

## COc1cc(Nc2ncc3c(n2)-c2ccc(Cl)cc2C(c2c(F)cccc2OC)=NC3)ccc1C(=O)O
[3]
  Potency: inactive

## N#Cc1c(O)c2c(-c3ccc(-c4ccccc4O)cc3)csc2[nH]c1=O
[3]
  Potency: inactive

## CC(C)=CCCC(C)=CCCC(C)=CCSc1ccccc1C(=O)O
[3]
  Potency: inactive

## COc1cc(N2CCC(N3CCN(C)CC3)CC2)ccc1Nc1ncc(Cl)c(Nc2ccccc2S(=O)(=O)C(C)C)n1
[3]
  Potency: 5.26 µM (active)

## NC(N)=NOCCC(N)C(=O)O (configuration not stated)
[11]
  outcome: inactive
[1]
  max response: 10.4% (inactive)

## CN1C2CCC1CC(OC(=O)c1cc(Cl)cc(Cl)c1)C2 (configuration not stated)
[11]
  outcome: inactive

## NC(=NCCC[C@H](N)C(=O)O)N[N+](=O)[O-]
[11]
  outcome: inactive
[1]
  max response: 11.8% (inactive)

From PubChem BioAssay (NCATS)
